The full list was thinned out, with hits kept by preference.
ST2 IL33 inh = IL1RL1 inhibition; Q01638; AlphaLISA ST2-Fc/biotin-IL-33 interaction, 1 h; inhibition, % for hits at 17 µM; actives 2.3% (n = 78,000); AID 1259354; in the data active = inhibition above about 30%
Target sequence (Q01638 whole entry, looked up): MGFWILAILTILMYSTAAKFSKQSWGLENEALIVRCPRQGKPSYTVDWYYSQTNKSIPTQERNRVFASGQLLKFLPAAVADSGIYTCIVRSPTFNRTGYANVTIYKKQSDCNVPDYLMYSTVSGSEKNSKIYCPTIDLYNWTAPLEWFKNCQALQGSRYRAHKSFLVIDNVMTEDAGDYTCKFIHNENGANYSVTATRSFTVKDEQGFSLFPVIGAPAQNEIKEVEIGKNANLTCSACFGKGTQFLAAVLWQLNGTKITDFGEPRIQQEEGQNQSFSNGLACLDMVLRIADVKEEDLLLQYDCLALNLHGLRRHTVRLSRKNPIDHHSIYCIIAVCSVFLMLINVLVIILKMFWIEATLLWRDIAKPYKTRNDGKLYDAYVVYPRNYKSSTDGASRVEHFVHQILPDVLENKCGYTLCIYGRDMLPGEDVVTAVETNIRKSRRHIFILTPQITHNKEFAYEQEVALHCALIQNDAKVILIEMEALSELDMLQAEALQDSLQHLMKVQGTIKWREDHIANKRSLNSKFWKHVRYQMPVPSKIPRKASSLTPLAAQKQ
Each line names hits and unclear results; the compound was inactive in the other large screens; ! = a repeat was not active.

Cc1c(C(C)NCCCc2ccccc2)cnn1-c1cccc(F)c1 (configuration not stated)	none
O=S(=O)(O)c1ccc(Nc2ccccc2)cc1	none
O=C(Nc1ccccc1F)c1ccc2nc(-c3ccco3)c(-c3ccco3)nc2c1	none
O=C(NCc1cccs1)c1cc(-c2ccc(Cl)s2)nc2ccccc12	ST2 IL33 inh 30%!
O=C(COc1ccc([N+](=O)[O-])cc1)NCc1ccccc1	none
N#Cc1nc(-c2ccc(F)cc2)oc1NCc1ccco1	none
COc1ccc2cc3cc(C(=O)Nc4ccc(C)cc4Cl)oc3nc2c1	none
COc1cc(N2CCC(Cn3cc(CO)nn3)CC2)ncn1	ST2 IL33 inh 65.0%
N#C/C(=C\c1ccc(I)cc1)c1nc(-c2ccc([N+](=O)[O-])cc2)cs1	none
COc1ccc(C(=O)O/N=C2\c3ccccc3-c3nc4ccccc4nc32)cc1	none
CC(C)CCNC(=O)C1(O)c2ccccc2NC(=O)N1c1ccccc1 (configuration not stated)	none
COc1cc(C=Nc2c(C)n(C)n(-c3ccccc3)c2=O)cc([N+](=O)[O-])c1O	none
O=C(O)CCCC[C@@H]1CCSS1	none
Cc1cnccc1-c1cccc(C(=O)O)c1	none
C=CCn1c(SCC(=O)Nc2sc3c(c2C(=O)OCC)CCC3)nc2ccccc2c1=O	none
N#Cc1nc(COc2ccc(Br)cc2)oc1N1CCN(Cc2ccccc2)CC1	ST2 IL33 inh 56.0%
O=C(NC1CC(=O)N(c2ccc(F)cc2)C1)c1ccc(Br)o1 (configuration not stated)	none
CC1=C(C(N)=O)C(c2ccccc2)n2nc(SCc3ccccc3)nc2N1 (configuration not stated)	none
O=[N+]([O-])c1ccc(C2SCCN2S(=O)(=O)c2ccc(I)cc2)cc1 (configuration not stated)	none
O=c1[nH]c(CN2CCOCC2)nc2c1C1(CCCC1)Cc1ccccc1-2	none
COc1ccc(/C=C2\C(=O)N(c3cccc(Cl)c3)N=C2C)cc1Br	none
COCCN(Cc1ccc(C)cc1)Cc1c(C)nn(C)c1Cl	none
Cc1cnc(N2CCN(C(=O)CC(C)C)CC2)nc1N(C)C	none
Cc1cc(C)c(NC(=O)CN2CCN(Cc3ccccc3F)S2(=O)=O)c(C)c1	none
COc1cc2c(cc1OC)CN(Cc1ccco1)CC2	none
CCOc1cc(C2C(C(=O)Nc3ccc(Cl)cc3)=C(C)Nc3nnnn32)ccc1OC(F)F (configuration not stated)	none
O=C1OC(c2cccc(I)c2)=N/C1=C\c1ccc(Br)cc1	none
CCc1ccccc1NC(=O)c1c(OC)cccc1OC	none
CCOC1=NC2Nc3ccccc3N(CC)C2C1c1ccc([N+](=O)[O-])cc1 (configuration not stated)	none
Cc1cc(NC(=O)c2c(-c3c(Cl)cccc3Cl)noc2C)no1	none
COC(=O)c1ccc(NS(=O)(=O)c2cc(Br)cc3c2N(C(=O)C2CC2)CC3)cc1	none
COc1cccc(-c2cc(C(=O)Nc3sc4c(c3C#N)CCC4)no2)c1	none
CCCc1nc(N)c(C#N)c(-c2cccc(Br)c2)c1CC	none
O=C(Nc1ccc(I)cc1Cl)c1ccc(-c2ccccc2[N+](=O)[O-])o1	none
CN(C)C(C(=O)N1C[C@@H]2[C@H](C1)[C@H]1CC[C@@H]2O1)c1ccc2c(c1)OCO2 (some centres not stated)	ST2 IL33 inh 50%
O=C(Nc1ccccc1)NC1CC(=O)N(Cc2cccc(F)c2)C1 (configuration not stated)	none
O=[N+]([O-])c1cccc(N=Cc2ccc(Br)c([N+](=O)[O-])c2)c1	none
CCCOC(=O)COc1ccc2c(=O)c(Oc3ccc(C(C)(C)C)cc3)coc2c1	none
Cn1c(/C=C/c2ccc(Br)cc2)nc2ccccc2c1=O	none
CC(=O)c1ccc(NC(=O)Cc2ccccc2)cc1	none
Cc1ccc2c(c1)c(=O)c(C(=O)N(Cc1sccc1C)C1CC1)cn2C	none
O=C1CC2CS(=O)(=O)CC2N1c1cccc(Cl)c1 (configuration not stated)	none
NC(=O)CSc1nc2ccccc2c2nc3ccccc3n12	none
CC12CC(NC(=O)N1c1ccc(C(=O)NCc3ccccc3)cc1)c1ccccc1O2 (configuration not stated)	none
COc1ccc2nc3oc(C(=O)Nc4ccc(F)cc4F)cc3cc2c1	none
COc1cccc(C(=O)Nc2ccccc2C(=O)NC2CCCCC2)c1	none
CCOc1cc(-c2c(C#N)c(N)n3c(nc4ccccc43)c2C#N)ccc1OC	ST2 IL33 inh 37%
Cc1ccc(C)c(CSC2=NCCN2C(=O)Cc2ccccc2)c1	none
CCOc1ccc(C(=O)N(c2cc(C)cc(C)c2)C2C=CS(=O)(=O)C2)cc1 (configuration not stated)	none
Cc1c(Cl)c(C)c([N+](=O)[O-])c(O)c1C=Nc1ccc(C(=O)O)cc1	none
COc1cc(C(Nc2cccc(C)n2)c2ccc3ccc(C)nc3c2O)ccc1O (configuration not stated)	none
Cc1nc2c(c(=O)n1C)CCN(C(=O)C1CCOC(C)(C)C1)CC2 (configuration not stated)	ST2 IL33 inh 31%
O=[N+]([O-])c1ccc(NC(c2ccccn2)c2ccc3cccnc3c2O)cc1 (configuration not stated)	ST2 IL33 inh 31.0%
O=S(=O)(c1cccc2nonc12)N1CCN(c2ccccn2)CC1	none
CCn1c(/C=C/c2cccnc2)nc2ccccc2c1=O	ST2 IL33 inh 96%
O=C(NC1CCCC1)c1cc(-c2ccco2)on1	none
CC(C)OCCCNS(=O)(=O)c1ccc2c(c1)CCN2C(=O)C1CC1	none
Cn1cc(C(=O)NC2CCN(Cc3ccccc3)CC2)c2c3ccccc3n(C)c2c1=O	none
Cc1nc2cc(Cl)ccc2s1	none
CN(C)CCNS(=O)(=O)c1cc(Br)cc2c1N(C(=O)C1CC1)CC2	none
N#CSCCCCOc1ccccc1Cl	none
C[C@]12CC[C@@H]3c4ccc(O)cc4CC[C@H]3[C@@H]1CCC2=O	none
Cc1c(O)ccc2c(=O)c(Oc3ccccc3)coc12	none
O=C(O)CCCN(Cc1ccc(Br)cc1)S(=O)(=O)c1ccc(F)cc1	none
O=C1N=c2ccc(F)cc2=C1c1sc(Nc2ccc(Br)cc2)nc1O	none
CCN(CC)C(=O)[C@@H]1C[C@H](N)CN1C(=O)c1cccc(-n2cnnc2)c1	none
CCCCc1ncc(CN2CCC3(CC2)C(=O)NCCN3C)[nH]1	none
O=C1CSc2ccc(S(=O)(=O)N3CCCC3)cc2N1	none
O=C1C=C(c2ccccc2)C[C@H](c2cccs2)[C@H]1n1nnc([N+](=O)[O-])n1	ST2 IL33 inh 33%
CC(C)c1cc(C(=O)N2CCn3cccc3C2c2ccccn2)n(C)n1 (configuration not stated)	none
CN(CCCc1cnn(C)c1)c1nc(-c2cccnc2)nc2c1cnn2C	ST2 IL33 inh 30%
CCc1ccc(C(=O)CC2(O)C(=O)Nc3ccccc32)cc1 (configuration not stated)	none
COc1ccc(N=Cc2c(O)ccc3oc4c(c23)CCCC4)cc1	ST2 IL33 inh 40%
COc1cc(C2=N/C(=C\C=C\c3ccccc3)C(=O)O2)cc(OC)c1OC	ST2 IL33 inh 30%
CC1=CC(C)(C)N(C(=O)CSc2nc(C)cc(=O)[nH]2)c2ccccc21	none
CCCCC1(C)OC(=O)C(=Cc2ccc(OC)c(I)c2)C(=O)O1 (configuration not stated)	none
COc1ccc(N=Cc2c(O)cc(C)c(Cl)c2C)cc1	ST2 IL33 inh 43%
O=C(CN1CCCCCC1)N1CCCc2c1c(=O)oc1ccc(OCc3ccccc3)cc21	ST2 IL33 inh 30%
O=C(Nc1cccc(-c2nc3ncccc3o2)c1)c1ccc(OCc2ccccc2)cc1	ST2 IL33 inh 33%
N=c1c2c(-c3ccccc3)c(-c3ccccc3)n(Cc3ccco3)c2ncn1Cc1ccco1	ST2 IL33 inh 31%
COc1ccc(-c2nn(-c3ccccc3C)cc2CNC2CCOCC2)cc1F	none
CC1(C)CC(=O)C2=C(C1)OC(N)=C(C#N)C2c1ccc(Br)o1 (configuration not stated)	none
N#Cc1nc(COc2ccccc2Cl)oc1NCCCn1ccnc1	ST2 IL33 inh 45.0%
Cc1ccc(C)c(NC(=O)C(=O)NCc2ccc3c(c2)OCO3)c1	none
O=C(CC1(c2cccc(F)c2)CC(=O)N(C2CCCC2)C1=O)N1CCCC(OCc2ccccc2)C1 (configuration not stated)	none
O=C(O)c1ccc2c(c1)C1C=CCC1C(c1ccc(Br)cc1)N2 (configuration not stated)	none
O=C1NC(=Nc2ccccc2)S/C1=C/c1cc2c(cc1Br)OCO2	none
COc1ccccc1N1C(=O)C2C3C=CC(O3)C2C1=O (configuration not stated)	none

Assay outcomes (PubChem)
